# Assay results taken from the supplement of paper PMC3342239.
# Where a name gives a salt, the structure may show the parent alone.
# System: Saccharomyces cerevisiae
# Assay: fraction of cells in G1 phase (DNA content, flow cytometry); higher = more cells with unreplicated DNA (G1 delay)
# Conditions: temperature: 30 C; YPD; JTY2953 pdr5 snq2 (sensitized); drug added to: cultures diluted from stationary phase; 6-7 h
# Outline: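 Yeast (S. cerevisiae) in YPD at 30°C was treated with library drugs, and cells were then fixed in ethanol, stained with SYTOX Green and counted by flow cytometry over 10,000 events. Sensitized JTY2953 diluted 1∶200 from an overnight culture got a final 20 µg/ml and was fixed 6–7 h later; other runs dosed dividing JTY2953 (fixed at 6 h) or BY4741 (fixed at 4.33 h). G1 fraction means the Dean-Jett-Fox G1 peak area relative to the G1 and G2/M areas together.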
row,Compound,fraction of cells in G1 phase
1,CC(C(=O)O)c1cccc(C(=O)c2ccccc2)c1 (configuration not stated) [Ketoprofen] (78.6509 µM),0.502
2,CCN(CC)CCNC(=O)c1ccc(N)cc1 [Procainamide] (73.5835 µM),0.494
3,CN[C@@H]1[C@H](O)[C@H](NC)[C@H]2O[C@@]3(O)C(=O)C[C@@H](C)O[C@H]3O[C@@H]2[C@H]1O [Spectinomycin] (60.1763 µM),0.485
4,CCCc1nn(C)c2c(=O)[nH]c(-c3cc(S(=O)(=O)N4CCN(C)CC4)ccc3OCC)nc12 [Sildenafil] (42.142 µM),0.503
5,O=C(O)CCCc1ccccc1 [Sodium phenylbutyrate] (107.418 µM),0.491
6,CCCOc1ccccc1-c1nc2[nH]nnc2c(=O)[nH]1 [Zaprinast] (73.7243 µM),0.482
7,O=C(O)c1cn(-c2ccc(F)cc2)c2cc(N3CCNCC3)c(F)cc2c1=O [Sarafloxacin HCl] (51.8977 µM),0.444
